Median seed-adjusted z-score data for 109 sequences are collected here from PubChem BioAssay AID1347426 (Functional Genomics Laboratory (NCATS/FGL), 2020).

Out of some 31,000 sequences screened, about 1,400 (4.5%) were called active. The sample as a whole holds a higher share of actives than the screen did. Values without a mark were called inactive.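 The calls were made as follows: active = median seed-adjusted z-score above 1 or below -1; inactive = the rest.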

This test in a line: Novel Modifiers of Survival Motor Neuron (SMN) Protein: Gene Identification via Genome-wide siRNA Screen. The conditions noted are these: HEK293T SMN2-luciferase reporter, siRNA knockdown, 72 h; actives lie on both sides. The text has this: Spinal muscular atrophy (SMA) is the most common neuromuscular autosomal recessive disorder and one of the leading genetic causes of infant death. SMA results from mutations inducing loss of function or deletion in the survival of motor neuron-1 gene (SMN1), leading to deficiency of the survival motor neuron (SMN) protein. Although a second nearly identical gene, SMN2, is retained in humans, its expression primarily produces an aberrantly spliced isoform that is largely unstable and quickly degraded. We performed a genome-wide RNAi screen using a cell-based reporter assay to identify genes and pathways that modulate SMN protein stability. The screen identified over 200 genes that led to the greatest increase or decrease in luciferase expression.
Using HEK293T cells stably expressing a luciferase reporter that combines the promoter and splicing based cassettes in tandem with the major portion of the native SMN2 cDNA with luciferase, we performed a genome-wide RNAi screen to identify modulators of SMN protein levels. Luciferase is expressed when full-length SMN protein is generated with luminescence signal proportional to SMN protein levels. Our luciferase-based reporter assay was used to screen Ambion Silencer Select Human Druggable Genome siRNA library (10418 genes, 3 unique siRNAs per gene) using lipid-based reverse transfection.
Briefly, 1 pmol of each siRNA was spotted to a well of a 384-well plate (Corning, Corning, NY) and 20 microL of serum-free DMEM containing […] of Lipofectamine RNAiMax (Life Technologies, Carlsbad, CA) was then added to each well. Transfected cells were maintained at 37 degrees C in 5% CO2 for 72 hours, 20 microL of ONE-Glo Reagent (Promega) was added to wells for luciferase quantification. Raw luminescence reads were normalized to Ambion(R) Silencer(R) Negative Control #2 siRNA, then log10 transformed. A robust statistical measure of median absolute deviation (MAD) to standardize siRNA activities from each screen. Common Seed Analysis was used to help prioritize clean hits as opposed to those appearing to arise from seed based off-target effects. Candidate modulators were defined as the genes having a MAD score greater than 1.0 or less than -1.0.
Regarding GGAAAGAGAUCUACCGCAATT against MYST1, the median seed-adjusted z-score is 0.

Turning to GAAUGGUCCUAUAUCUCAATT against LARP5, the median seed-adjusted z-score was -0.144.

Take GAAGGUUUCUGUGCCCUCATT against SLC4A9: the median seed-adjusted z-score was 0.

On to UGACAUCCGUGACCUCUAATT against LHX9, for which the median seed-adjusted z-score was 0.157.

Turning to GCUGCAACCUUGACUACUATT against RRM1, the median seed-adjusted z-score was -5.51 (active).

As for GCACCAUUACUAUAGAGGATT against PTH2R, the median seed-adjusted z-score was -0.492.

For ACAUGUUCCUCACCUUAAATT against SLC6A1, the median seed-adjusted z-score is -0.122.

Consider GGUCAUGCAGGGUUGGAAATT against ALDH1B1, for which the median seed-adjusted z-score was 0.105.

Consider CCAUCAUGAUGCUAGCUAUTT against AP3B2, for which the median seed-adjusted z-score was -2.45 (active).

In the case of GCUAUACGGUUGACAACGATT against ISLR, the median seed-adjusted z-score was 0.00807.

GCAGUACGGAAGCUACCGATT against SS18L1: the median seed-adjusted z-score was -0.174.

ACACCAGGGUUGUCUACAATT against LCAT: the median seed-adjusted z-score is 0.526.

Consider GCACAACUGUAGAGACAGATT against CIDEC, for which the median seed-adjusted z-score is 0.189.

With GGCCUAUAAUGAAUACCCUTT against GLRA1, the median seed-adjusted z-score was 0.

With GAAGGGCUCUUUCACAGCUTT against ADAMTS13, the median seed-adjusted z-score is -0.276.

As for CUACGAAUCUGUGAAUGAATT against ERH, the median seed-adjusted z-score is -1.25 (active).

In the case of GGACUUACCUUCAACCAAUTT against RSF1, the median seed-adjusted z-score was 0.

Take UCCACUGACUCGUAAAGUUTT against PROK2: the median seed-adjusted z-score is -0.00826.

GUUACUUCCGAAUCCAUGATT against ZNF627: the median seed-adjusted z-score is 0.204.

As to CCCUAGGCCUUUUACGAAATT against RAG1, the median seed-adjusted z-score is -1.35 (active).

For CUAUAUCUCCAACACUUUUTT against SMARCD3, the median seed-adjusted z-score was 0.247.

As for CCUUAUCGCUAGAUGUCAATT against GRM3, the median seed-adjusted z-score was -0.401.

In the case of AGGAGAUUCUGAACAGGCUTT against GPR26, the median seed-adjusted z-score was -1.33 (active).

In the case of GCAUGUUGUUGAUCAUGGATT against MAFB, the median seed-adjusted z-score is 0.674.

In the case of AGUGGAUUGUAGACAUGGATT against UBE2W, the median seed-adjusted z-score is -0.655.

CCUUUAACCAGUCUGCACATT against ZNF85: the median seed-adjusted z-score was -1.01 (active).

As to GUCUAUCUCUUGUCUAAAATT against HYAL4, the median seed-adjusted z-score is -0.236.

In the case of GGAGAAAACCUUCGAGCAGTT against NKX6-2, the median seed-adjusted z-score is 0.101.

Turning to AAACUAACAUUCGAUUGAATT against TRIM48, the median seed-adjusted z-score was 0.

As for CAUUGACCACUACAAGUAATT against ITFG1, the median seed-adjusted z-score is -0.417.

With CGAUUGCUUUUCUACCAACTT against SCP2, the median seed-adjusted z-score is 0.413.

GAGCUGACCUUGAACGAGATT against CHGB: the median seed-adjusted z-score is -1.29 (active).

For the sequence CCGGCUACCUGAUCGUGUATT against PITPNM1, the median seed-adjusted z-score is -0.203.

On to AGACCAUAACUACUCACUATT against KDELR3, for which the median seed-adjusted z-score is 0.476.

GCAAGGAGUAUAACAUGUATT against SKAP1: the median seed-adjusted z-score was -0.00637.

In the case of GAAUCUCACAAUUAUGUAUTT against NCK2, the median seed-adjusted z-score was -0.397.

For GAAAGAGCCUGUUACCUAUTT against ACTR1A, the median seed-adjusted z-score is 1.28 (active).

Regarding GCUGAUUUUUGCUAAUAAATT against ARL5A, the median seed-adjusted z-score was 0.

Consider AGCCCUUGACCUUAUCUAATT against CSTB, for which the median seed-adjusted z-score is 1.08 (active).

UCGUGGACCUGGUCUGUUATT against OGDHL: the median seed-adjusted z-score is -0.0878.

Take CUGUUUGACUUCAUCGAGATT against COPG: the median seed-adjusted z-score is 0.175.

Take CUGAUGAUCUACUCAUAUATT against TEKT1: the median seed-adjusted z-score is 0.222.

For GCCUAUAGGAUUGAACCAATT against DDHD2, the median seed-adjusted z-score is 0.447.

Take GCCUAUUCCUUCAAGUAUUTT against SUPT6H: the median seed-adjusted z-score is -2.54 (active).

Regarding GAUUGAUGGGUGUAAGAAATT against SMS, the median seed-adjusted z-score was 0.186.

As to GAGUGAUUCUAGCCUCUAATT against SEC61A1, the median seed-adjusted z-score is 0.312.

Consider CGAAAGGAGUCUUCACCAATT against PRDX6, for which the median seed-adjusted z-score was -0.0302.

For the sequence GGCUGAUAGUUUAGGAGUUTT against EIF5B, the median seed-adjusted z-score was 1.68 (active).

As to CCUUCUCAAUGGAUUCCAATT against VN1R1, the median seed-adjusted z-score was 0.531.

For the sequence CCCUAAAGUUAAUCACCCATT against NUCB2, the median seed-adjusted z-score is 0.45.

Regarding GACCAAGCGCAAAACCAAATT against HOMEZ, the median seed-adjusted z-score is -0.0614.

CACGAGCUAAAGUAAAAUATT against EGLN1: the median seed-adjusted z-score was 2.05 (active).

With AGAUCAAGCUCCUCAACAATT against KRT4, the median seed-adjusted z-score is 0.336.

Regarding GGCAGAUGAUGGUAUCACATT against CNGA4, the median seed-adjusted z-score is 0.125.

Turning to GUAUCGCUGUUUCUACGGUTT against LILRA1, the median seed-adjusted z-score was -0.231.

As for GGUAUUACUUUGCAAUCGATT against CACNA2D1, the median seed-adjusted z-score is -0.541.

Take GGAUCUAAUCUUAGAUGUATT against POLR2H: the median seed-adjusted z-score is -2.74 (active).

For the sequence GAAUCUCUGUAGCCGAUGATT against CPA1, the median seed-adjusted z-score is -0.187.

Take CAACUGUUCCAACAACAAUTT against HAVCR1: the median seed-adjusted z-score was -0.306.

Regarding UGGUGCUGUUGGUAAAACATT against CDC42, the median seed-adjusted z-score was -0.0938.

Regarding UGAGGACACUUCUUGGAGATT against FOXE3, the median seed-adjusted z-score is -0.451.

Take CGAAUGACAAGUGAUCUAATT against MDH1B: the median seed-adjusted z-score is -1.13 (active).

Consider GCGGGAGAAGCUUACCUUUTT against DPP3, for which the median seed-adjusted z-score was -0.261.

On to CCCUCUUCCUUAUCCUGCATT against PITPNM1, for which the median seed-adjusted z-score is -0.203.

With GGAUAGAGGUUUCCAGUUUTT against CNBP, the median seed-adjusted z-score was -1.14 (active).

CCAGGUCCAUGGAAAGAAATT against NEIL2: the median seed-adjusted z-score is -0.256.

With GGACUUACUAAAAGCUAAATT against CRKRS, the median seed-adjusted z-score is -1.16 (active).

Turning to GAAUAUGAAACAUUCGAUATT against GLRX3, the median seed-adjusted z-score was 0.0784.

As to ACUUUGCAAUCGCUCAAAATT against NPTX1, the median seed-adjusted z-score was -0.117.

GGAAUGUGGUAACAGGAGATT against GMPR2: the median seed-adjusted z-score was 0.232.

For the sequence GGUCAUUAUUGGUGAGCAATT against HARS2, the median seed-adjusted z-score was 0.

As for CCUCAAGCCUGUAGAAGAATT against SMNDC1, the median seed-adjusted z-score was -1.54 (active).

For the sequence CAAUGUCCCAAGAUAAAGATT against PRPSAP1, the median seed-adjusted z-score is 0.224.

In the case of GCCUGAUUCUGAGUGAUGATT against SPTLC2, the median seed-adjusted z-score was 0.

Turning to GGUACCAACAAAUACGAUATT against INPP5J, the median seed-adjusted z-score was 0.223.

In the case of CCGUAAACAUAUGACUAAATT against ZBTB11, the median seed-adjusted z-score is -0.105.

On to GGAAAUCUGUCACAUCGUATT against NR1I3, for which the median seed-adjusted z-score was 0.000933.

GGGUGAAUGCUAUUGAGUUTT against MKRN1: the median seed-adjusted z-score is -0.496.

As for GCUCCUGUAUGAAUGCAAUTT against FBP2, the median seed-adjusted z-score is 0.

Consider CUACACCUGUUUCAACAGATT against USPL1, for which the median seed-adjusted z-score is -1.87 (active).

Regarding ACAUCGUUGUGGUCAAGGUTT against ADAMTS15, the median seed-adjusted z-score was 0.765.

As to CCAUCUGCUUUCCCGAGUATT against GNAZ, the median seed-adjusted z-score is -0.604.

UCAUCGGCGUGAUCGUGUATT against CACNG8: the median seed-adjusted z-score was 0.214.

For the sequence GGCCGUAACCUCAACCGUUTT against SNX33, the median seed-adjusted z-score is -0.246.

As to GGAAUGCAAUUCUCAGAGATT against LCN2, the median seed-adjusted z-score is 0.123.

Turning to CCGGAGAUGGAUGAAUCUATT against ICAM5, the median seed-adjusted z-score is -1 (active).

For GGACAAUGUUGGGAAUAGATT against GPATCH2, the median seed-adjusted z-score was 0.0828.

In the case of CCAUCAAAAUCGCAGACUUTT against DDR1, the median seed-adjusted z-score is -0.166.

On to CAAAGUACCGAGUCGAAUATT against SENP7, for which the median seed-adjusted z-score is 0.547.

Regarding GAAUUACUCUGCCUCUAAATT against TAF7, the median seed-adjusted z-score is -0.593.

As to GCUACAACGGAAACAAUCATT against MSTN, the median seed-adjusted z-score is -0.639.

For the sequence GUUCUGCCCUCAUACCCUUTT against IL9R, the median seed-adjusted z-score was -1.33 (active).

For the sequence GCCUUGCGCUAAAUCUCGATT against NSD1, the median seed-adjusted z-score is -0.372.

Consider GGAAGGAACCAUCCAGUAATT against POLR2L, for which the median seed-adjusted z-score was -1.19 (active).

For CCAUCUCCCUUGUGCUGCATT against NINJ1, the median seed-adjusted z-score is -0.061.

With CGGUCACAAUUUGCGCUGATT against ST8SIA3, the median seed-adjusted z-score was -0.848.

For the sequence GGACAUGUUCUACUCUUCATT against LRP5, the median seed-adjusted z-score was -1 (active).

Consider GAGGAUUACUAAUUGAUCUTT against CHM, for which the median seed-adjusted z-score was 0.743.

In the case of GGAGAACCAUAGAAAACCATT against RIPK3, the median seed-adjusted z-score was 0.123.

On to CAGACAUGAAGUAUAAGAATT against TCEA2, for which the median seed-adjusted z-score is 0.552.

Consider GUGAUACUGUCAAAGGUCATT against ATF2, for which the median seed-adjusted z-score was 0.424.

Take GAACUGUCGUAAACGCAAATT against NFE2L3: the median seed-adjusted z-score was 0.118.

Take AGAAUGUGCGGCUUAUUGATT against CCDC88B: the median seed-adjusted z-score is -0.153.

For the sequence GGUUGGUGUUCGAUGAGUATT against ANXA6, the median seed-adjusted z-score was -1.01 (active).

Take CCCUAUCAAUUUCUAUGGATT against MPP4: the median seed-adjusted z-score was 0.13.

As to GAACUCAUGUCCGACAUAATT against STX1A, the median seed-adjusted z-score was 0.

On to GCAACGUGUUGAUGAUGCATT against ADAD1, for which the median seed-adjusted z-score was -0.0795.

Consider GCACCUAUCUUGACCUGCUTT against CTSC, for which the median seed-adjusted z-score is 0.

On to CCCUCAAUCCAGCACAAAATT against LILRA4, for which the median seed-adjusted z-score is 0.109.
